# Measurements: ChEMBL document CHEMBL5724796, “Tm Shift (DSF) assay results for EUbOPEN Chemogenomics Library” (2024)
# Residues, ends and D or L forms follow the SMILES beside them. *: point of attachment. Cbz = O=C(OCc1ccccc1)*; CH2F = FC*
# Assays:
# Conditions in all cases: Compound concentration 20.0 uM
# [1] = target: Tyrosine-protein kinase ABL1 (Homo sapiens) (UniProt P00519)
# [2] = target: Bromodomain-containing protein 4 (Homo sapiens) (UniProt O60885)
# [3] = target: Cyclin-dependent kinase 2 (Homo sapiens) (UniProt P24941)
# [4] = target: Casein kinase I isoform delta (Homo sapiens) (UniProt P48730)
# Chain of Casein kinase I isoform delta (Homo sapiens) (P48730 whole entry, looked up, canonical isoform): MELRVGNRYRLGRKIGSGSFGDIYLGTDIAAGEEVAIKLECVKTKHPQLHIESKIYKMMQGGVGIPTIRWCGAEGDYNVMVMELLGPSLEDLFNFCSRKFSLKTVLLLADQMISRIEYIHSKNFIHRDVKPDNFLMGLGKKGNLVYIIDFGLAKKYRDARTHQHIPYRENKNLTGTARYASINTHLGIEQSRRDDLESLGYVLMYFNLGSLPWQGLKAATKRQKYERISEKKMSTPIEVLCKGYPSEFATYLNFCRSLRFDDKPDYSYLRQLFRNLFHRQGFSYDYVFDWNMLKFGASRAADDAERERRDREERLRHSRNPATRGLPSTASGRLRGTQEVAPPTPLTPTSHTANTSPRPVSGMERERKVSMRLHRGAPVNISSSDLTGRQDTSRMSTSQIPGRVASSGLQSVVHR
# [5] = target: Glycogen synthase kinase-3 beta (Homo sapiens) (UniProt P49841)
# Chain of Glycogen synthase kinase-3 beta (Homo sapiens) (P49841 whole entry, looked up): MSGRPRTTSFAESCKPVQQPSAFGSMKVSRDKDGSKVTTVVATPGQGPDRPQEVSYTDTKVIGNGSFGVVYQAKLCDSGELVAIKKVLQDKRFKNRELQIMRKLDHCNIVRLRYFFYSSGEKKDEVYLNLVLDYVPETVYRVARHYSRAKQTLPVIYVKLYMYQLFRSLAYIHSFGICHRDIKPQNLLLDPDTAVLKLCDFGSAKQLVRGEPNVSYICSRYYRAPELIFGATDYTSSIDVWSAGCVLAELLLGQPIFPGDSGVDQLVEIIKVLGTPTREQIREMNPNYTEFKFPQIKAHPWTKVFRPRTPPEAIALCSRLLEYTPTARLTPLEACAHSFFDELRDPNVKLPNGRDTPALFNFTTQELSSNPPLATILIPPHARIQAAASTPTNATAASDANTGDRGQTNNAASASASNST
# [6] = target: Mitogen-activated protein kinase 1 (Homo sapiens) (UniProt P28482)
# Chain of Mitogen-activated protein kinase 1 (Homo sapiens) (P28482 whole entry): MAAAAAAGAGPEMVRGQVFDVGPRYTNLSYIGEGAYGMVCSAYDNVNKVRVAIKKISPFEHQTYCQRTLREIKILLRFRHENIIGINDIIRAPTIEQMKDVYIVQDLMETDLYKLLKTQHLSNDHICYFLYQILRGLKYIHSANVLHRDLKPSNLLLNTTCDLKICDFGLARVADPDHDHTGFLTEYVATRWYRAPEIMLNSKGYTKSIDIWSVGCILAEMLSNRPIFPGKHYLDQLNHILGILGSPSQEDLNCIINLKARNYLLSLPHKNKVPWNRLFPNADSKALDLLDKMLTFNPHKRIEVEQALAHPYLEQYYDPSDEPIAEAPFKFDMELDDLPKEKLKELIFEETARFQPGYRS
# [7] = target: T1, Aurora kinase A (Homo sapiens) (UniProt O14965)
# T1 sequence (whole entry): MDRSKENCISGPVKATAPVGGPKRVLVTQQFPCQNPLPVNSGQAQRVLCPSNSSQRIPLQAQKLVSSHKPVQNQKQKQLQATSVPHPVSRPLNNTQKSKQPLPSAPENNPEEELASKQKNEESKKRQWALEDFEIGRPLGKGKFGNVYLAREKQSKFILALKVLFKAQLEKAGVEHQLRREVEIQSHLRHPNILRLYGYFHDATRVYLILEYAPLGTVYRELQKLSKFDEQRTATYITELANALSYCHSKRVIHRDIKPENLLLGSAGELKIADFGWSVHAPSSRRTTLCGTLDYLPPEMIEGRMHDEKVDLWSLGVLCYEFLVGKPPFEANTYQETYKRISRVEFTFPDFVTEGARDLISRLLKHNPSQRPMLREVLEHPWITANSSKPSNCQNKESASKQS
# [8] = target: T2, Transcription intermediary factor 1-alpha (Homo sapiens) (UniProt O15164)
# T2 sequence (whole entry): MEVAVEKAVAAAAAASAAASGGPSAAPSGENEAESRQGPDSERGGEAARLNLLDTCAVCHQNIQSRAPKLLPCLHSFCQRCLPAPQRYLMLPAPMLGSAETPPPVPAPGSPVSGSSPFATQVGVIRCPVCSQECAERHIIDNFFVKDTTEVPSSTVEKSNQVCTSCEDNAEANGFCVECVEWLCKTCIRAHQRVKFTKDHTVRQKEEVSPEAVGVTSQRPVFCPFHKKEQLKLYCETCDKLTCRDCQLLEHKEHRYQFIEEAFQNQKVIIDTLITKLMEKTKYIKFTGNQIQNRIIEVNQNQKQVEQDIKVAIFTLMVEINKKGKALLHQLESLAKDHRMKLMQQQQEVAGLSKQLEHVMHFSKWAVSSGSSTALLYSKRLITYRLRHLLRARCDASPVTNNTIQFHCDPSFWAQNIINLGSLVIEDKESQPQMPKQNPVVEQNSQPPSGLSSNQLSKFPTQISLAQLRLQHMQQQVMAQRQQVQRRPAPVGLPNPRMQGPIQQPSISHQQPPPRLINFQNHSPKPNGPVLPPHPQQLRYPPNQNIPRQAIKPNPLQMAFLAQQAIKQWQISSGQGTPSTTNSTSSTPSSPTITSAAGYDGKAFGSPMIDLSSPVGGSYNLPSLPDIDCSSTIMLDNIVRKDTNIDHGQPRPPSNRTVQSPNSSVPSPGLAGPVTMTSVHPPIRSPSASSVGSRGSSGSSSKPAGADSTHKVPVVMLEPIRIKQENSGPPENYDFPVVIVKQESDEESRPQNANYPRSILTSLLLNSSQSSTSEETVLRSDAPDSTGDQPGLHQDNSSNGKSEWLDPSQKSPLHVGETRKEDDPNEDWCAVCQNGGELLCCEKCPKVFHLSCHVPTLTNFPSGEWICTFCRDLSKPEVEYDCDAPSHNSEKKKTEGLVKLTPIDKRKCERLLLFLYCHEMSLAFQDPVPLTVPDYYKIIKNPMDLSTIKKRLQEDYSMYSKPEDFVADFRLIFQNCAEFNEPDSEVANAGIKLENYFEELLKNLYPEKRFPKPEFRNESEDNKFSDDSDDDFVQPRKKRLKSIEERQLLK
# Chain of Tyrosine-protein kinase ABL1 (Homo sapiens) (P00519 whole entry): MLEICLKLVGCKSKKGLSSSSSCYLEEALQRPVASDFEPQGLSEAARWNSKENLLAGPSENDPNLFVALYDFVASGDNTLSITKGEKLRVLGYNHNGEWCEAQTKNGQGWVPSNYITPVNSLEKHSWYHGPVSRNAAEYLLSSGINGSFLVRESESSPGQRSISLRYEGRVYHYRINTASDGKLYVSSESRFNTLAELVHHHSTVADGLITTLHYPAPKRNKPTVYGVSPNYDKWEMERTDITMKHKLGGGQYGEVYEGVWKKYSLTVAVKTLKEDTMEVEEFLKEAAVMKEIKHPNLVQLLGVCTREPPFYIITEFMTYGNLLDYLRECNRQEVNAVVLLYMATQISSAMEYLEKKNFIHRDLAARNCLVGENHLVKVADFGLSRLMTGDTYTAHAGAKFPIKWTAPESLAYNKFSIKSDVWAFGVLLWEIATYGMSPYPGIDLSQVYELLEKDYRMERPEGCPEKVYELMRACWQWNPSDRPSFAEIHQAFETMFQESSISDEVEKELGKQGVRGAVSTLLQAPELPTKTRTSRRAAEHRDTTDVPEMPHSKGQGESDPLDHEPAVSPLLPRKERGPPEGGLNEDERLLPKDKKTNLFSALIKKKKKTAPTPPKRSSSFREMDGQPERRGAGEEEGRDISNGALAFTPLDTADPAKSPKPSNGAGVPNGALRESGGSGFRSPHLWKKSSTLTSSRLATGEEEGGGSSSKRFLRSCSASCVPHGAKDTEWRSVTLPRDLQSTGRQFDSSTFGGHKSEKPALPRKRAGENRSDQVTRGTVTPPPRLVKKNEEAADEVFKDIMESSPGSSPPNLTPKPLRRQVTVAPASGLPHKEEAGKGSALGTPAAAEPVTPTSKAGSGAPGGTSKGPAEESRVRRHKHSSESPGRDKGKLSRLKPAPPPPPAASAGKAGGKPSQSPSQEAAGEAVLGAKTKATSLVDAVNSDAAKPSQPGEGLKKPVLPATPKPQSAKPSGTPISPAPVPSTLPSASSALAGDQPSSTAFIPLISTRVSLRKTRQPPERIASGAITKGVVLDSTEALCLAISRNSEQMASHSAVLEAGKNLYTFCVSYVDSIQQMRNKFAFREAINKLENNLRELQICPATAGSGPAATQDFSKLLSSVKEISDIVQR
Structure (SMILES),ΔTm [1],ΔTm [2],ΔTm [3],ΔTm [4],ΔTm [5],ΔTm [6],ΔTm [7],ΔTm [8]
O=C(Nc1c[nH]nc1C(=O)NC1CCNCC1)c1cc(F)cc(F)c1,0.13 °C,-1.86 °C,1.26 °C,1.02 °C,13.9 °C,-0.13 °C,-0.72 °C,-0.9 °C
O=C(O)CCNc1cc(N2CCc3ccccc3CC2)nc(-c2cccnc2)n1,0.76 °C,-1.28 °C,0.04 °C,0.2 °C,-0.02 °C,-0.29 °C,2.29 °C,-0.51 °C
CCCCCCCC(=O)N[C@H](CN1CCCC1)[C@H](O)c1ccc2c(c1)OCCO2,0.07 °C,-0.36 °C,-0.06 °C,-0.32 °C,-0.11 °C,0.14 °C,-1.58 °C,-0.39 °C
Nc1c[nH]c(=O)c2cc(-c3ccccc3)sc12,0.27 °C,-1.56 °C,-0.22 °C,0.6 °C,-0.86 °C,0.57 °C,-0.64 °C,-1.2 °C
c1cncc(-c2cnn[nH]2)c1,0.48 °C,-1.91 °C,-0.01 °C,-0.01 °C,-0.3 °C,0.24 °C,-1.49 °C,-0.2 °C
O=C(C=Cc1ccc(O)cc1)c1ccc(O)cc1O,6.6 °C,1.51 °C,1.64 °C,1.31 °C,2.87 °C,1.33 °C,1.81 °C,-0.03 °C
COc1c(CN)cc(CN)cc1OCCCN1Cc2ccccc2C1,0.19 °C,-1.72 °C,-0.14 °C,-0.24 °C,-0.15 °C,0.22 °C,-2.26 °C,0.95 °C
CCOc1ccc(S(=O)(=O)Nc2ccc(Cl)cc2C#Cc2cnc(C(=O)O)cc2OC)c2ncccc12,0.04 °C,-2.23 °C,-0.26 °C,-7.02 °C,-2.42 °C,-0.03 °C,-2.9 °C,0.7 °C
COc1cc2c(NC3CCN(C)CC3)cc(-c3ccc(C)o3)nc2cc1OCCCN1CCCC1,0.3 °C,0.18 °C,0.69 °C,0.17 °C,0.49 °C,0.01 °C,0.09 °C,-0.54 °C
Cc1cc(C(=O)N2CCN(C3CN(C(=O)c4ccc(-c5ccccc5)cc4)C3)CC2)no1,0.78 °C,-2.08 °C,-0.01 °C,0.33 °C,0 °C,0.28 °C,0 °C,-0.09 °C
CCCCCCCCCCCCCC(=S)NCCCC[C@H](NC(=O)OCc1ccccc1)C(=O)Nc1ccccc1,0.75 °C,2.49 °C,1.43 °C,0.13 °C,0.6 °C,0.45 °C,-2.19 °C,1.92 °C
Cc1cc(-c2ccccc2)cc(C(=O)NNS(=O)(=O)c2ccccc2)c1F,0.58 °C,-6.22 °C,-3.62 °C,0.42 °C,-3.1 °C,0 °C,-4.21 °C,-1.85 °C
CC(C)[C@@H]1NC(=O)[C@H](Cc2ccc(O)cc2)NC(=O)[C@@H](CC(=O)O)NC(=O)S[C@@H](C(=O)O)NC(=O)[C@H]([C@H](C)O)NC(=O)[C@H](Cc2ccc(O)cc2)NC(=O)[C@H](Cc2c[nH]c3ccccc23)NC(=O)[C@H](CCCNC(=N)N)NC(=O)[C@H](Cc2c[nH]c3ccccc23)NC(=O)[C@H](C)NC(=O)[C@H](CO)NC(=O)[C@H](CCCNC(=N)N)NC(=O)[C@H]([C@H](C)O)NC(=O)[C@H](CC(N)=O)NC(=O)[C@H](Cc2ccc(O)cc2)NC1=O,0.39 °C,-2.6 °C,0.11 °C,-0.3 °C,-0.36 °C,0.08 °C,-2.45 °C,-0.7 °C
C[C@H](Nc1cc(Cl)nc2c1cnn2[C@@H]1O[C@H](COP(=O)(O)CP(=O)(O)O)[C@@H](O)[C@H]1O)c1ccccc1F,1.24 °C,-1.43 °C,-0.1 °C,0.27 °C,1 °C,-0.38 °C,1.74 °C,-0.82 °C
CC(C)C(=O)SCCCCCCC(=O)Nc1nc(-c2ccccc2)cs1,0.63 °C,-1.46 °C,0.18 °C,0.04 °C,1.11 °C,-0.16 °C,-0.57 °C,-0.48 °C
O=C(CCCCCCC(=O)Nc1ccc([C@H]2O[C@@H](CSc3nc(-c4ccccc4)c(-c4ccccc4)o3)C[C@@H](c3ccc(CO)cc3)O2)cc1)NO,-3.66 °C,-1.65 °C,-1.26 °C,0 °C,2.86 °C,-12.5 °C,2.82 °C,3.56 °C
O=C(Cc1ccccc1)c1cc(O)c(O)c([N+](=O)[O-])c1,0.39 °C,-1.83 °C,0.33 °C,-0.3 °C,-0.88 °C,0.35 °C,0 °C,1.83 °C
O=C(NC(Cc1ccccc1)C(=O)NC(Cc1ccccc1)C(=O)CF)OCc1ccccc1 (stereo not drawn) (Cbz-Phe-Phe-CH2F; configuration not given here),0.45 °C,-0.83 °C,0.11 °C,-0.3 °C,0.04 °C,0.22 °C,-2.32 °C,1.22 °C
CN1CCN2c3c(cccc31)[C@@H]1CN(CCCC(=O)c3ccc(F)cc3)CC[C@@H]12,-0.01 °C,-0.67 °C,-0.01 °C,-0.14 °C,-0.53 °C,0.07 °C,-0.26 °C,0.32 °C
OC1CN=C2c3ccn([C@@H]4O[C@H]([C@H](O)c5ccc(Cl)cc5)[C@@H](O)[C@H]4O)c3N=CN21 (stereo partly specified),0.73 °C,-1.38 °C,0.66 °C,0.22 °C,-0.73 °C,0.16 °C,-0.39 °C,-1.14 °C
CN1CCN(c2cc(C(=O)Nc3ncc(SCc4cccc(C(F)(F)F)c4)s3)ccn2)CC1,3.36 °C,-0.44 °C,-0.22 °C,-0.03 °C,0 °C,-0.59 °C,0 °C,-2.66 °C
CC(C)c1ccc(-c2cc(=O)c3ccccc3o2)cc1,1.37 °C,-0.23 °C,-0.03 °C,0.58 °C,0 °C,0.37 °C,-1.77 °C,-0.62 °C
